# Data taken from the supplement of paper PMC8728848.
# Many of the other results were omitted from the sample, so the strongest signals are more common in it than they were.
# Assays:
# Assay in all cases: glycan array binding signal (z-score within array); higher = stronger binding
# Settings in all cases: glycan notation: IUPAC condensed, linker removed
# [1] = biological target: Fuc(a1-2)Gal(b1-3)GalNAc
# Summary of the method: (§1)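 The binding signal is a Z-score computed within each array. Data were drawn from 3228 arrays in the Consortium for Functional Glycomics database, restricted to those with a known protein sequence. Scores were averaged over arrays of the same protein sequence at different concentrations or buffers, and over linkers, and negative values can be taken as non-binding.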
# [2] = biological target: Fuc(a1-2)Gal(b1-3)GalNAc(b1-3)Gal
# Summary of the method: as §1
# [3] = biological target: Fuc(a1-2)Gal(b1-3)GlcNAc(b1-3)Gal(b1-4)Glc
# Summary of the method: as §1
# [4] = biological target: Fuc(a1-2)Gal(b1-4)Glc
# Summary of the method: as §1
# [5] = biological target: Fuc(a1-2)[GalNAc(a1-3)]Gal(b1-4)Glc
# Summary of the method: as §1
# [6] = biological target: Fuc(a1-3)GlcNAc
# Summary of the method: as §1
# [7] = biological target: Fuc(a1-3)[Gal3S(b1-4)]Glc6S
# Summary of the method: as §1
# [8] = biological target: Gal(a1-3)Gal
# Summary of the method: as §1
# [9] = biological target: Gal(a1-4)Gal(b1-4)GlcNAc(b1-2)Man(a1-3)[Gal(a1-4)Gal(b1-4)GlcNAc(b1-2)Man(a1-6)]Man(b1-4)GlcNAc(b1-4)GlcNAc
# Summary of the method: as §1
# [10] = biological target: Gal(a1-4)Gal(b1-4)GlcNAc(b1-3)Gal(b1-4)Glc
# Summary of the method: as §1
# [11] = biological target: Gal(b1-3)GlcNAc
# Summary of the method: as §1
# [12] = biological target: Gal(b1-3)GlcNAc(b1-3)Gal(b1-4)Glc
# Summary of the method: as §1
# [13] = biological target: Gal(b1-3)[Fuc(a1-4)]GlcNAc
# Summary of the method: as §1
# [14] = biological target: Gal(b1-3)[Fuc(a1-4)]GlcNAc(b1-3)Gal(b1-4)[Fuc(a1-3)]GlcNAc
# Summary of the method: as §1
# [15] = biological target: Gal(b1-3)[Neu5Ac(b2-6)]GalNAc
# Summary of the method: as §1
# [16] = biological target: Gal(b1-4)GlcNAc(b1-2)Man(a1-6)[GlcNAc(b1-2)Man(a1-3)]Man(b1-4)GlcNAc(b1-4)GlcNAc
# Summary of the method: as §1
# [17] = biological target: Gal(b1-4)GlcNAc(b1-6)Gal(b1-4)GlcNAc
# Summary of the method: as §1
# [18] = biological target: Gal(b1-4)GlcNAc(b1-6)GalNAc
# Summary of the method: as §1
# [19] = biological target: Gal3S(b1-4)Glc
# Summary of the method: as §1
# [20] = biological target: Gal3S6S(b1-4)GlcNAc6S
# Summary of the method: as §1
# [21] = biological target: Gal6S(b1-4)Glc
# Summary of the method: as §1
# [22] = biological target: GalNAc(b1-3)Gal(a1-4)Gal(b1-4)GlcNAc
# Summary of the method: as §1
# [23] = biological target: Glc(a1-6)Glc(a1-6)Glc
# Summary of the method: as §1
# [24] = biological target: Glc(b1-4)Glc
# Summary of the method: as §1
# [25] = biological target: GlcNAc(b1-3)[GlcNAc(b1-4)][GlcNAc(b1-6)]GlcNAc
# Summary of the method: as §1
# [26] = biological target: Kdn(a2-3)Gal(b1-3)GalNAc
# Summary of the method: as §1
# [27] = biological target: Man(a1-2)Man(a1-2)Man(a1-3)Man
# Summary of the method: as §1
# [28] = biological target: Man(a1-3)[Man(a1-6)]Man(a1-6)[Man(a1-3)]Man(b1-4)GlcNAc(b1-4)GlcNAc
# Summary of the method: as §1
# [29] = biological target: Neu5Ac(a2-3)Gal(b1-3)GlcNAc(b1-3)GalNAc
# Summary of the method: as §1
# [30] = biological target: Neu5Ac(a2-3)Gal(b1-4)GlcNAc(b1-3)Gal(b1-4)GlcNAc(b1-3)Gal(b1-4)GlcNAc
# Summary of the method: as §1
# [31] = biological target: Neu5Ac(a2-3)Gal(b1-4)GlcNAc(b1-3)Gal(b1-4)[Fuc(a1-3)]GlcNAc
# Summary of the method: as §1
# [32] = biological target: Neu5Ac(a2-3)Gal(b1-4)[Fuc(a1-3)]GlcNAc(b1-3)GalNAc
# Summary of the method: as §1
# [33] = biological target: Neu5Ac(a2-6)Gal(b1-4)GlcNAc(b1-2)Man(a1-3)[Gal(b1-4)GlcNAc(b1-2)Man(a1-6)]Man(b1-4)GlcNAc(b1-4)GlcNAc
# Summary of the method: as §1
# [34] = biological target: Neu5Ac(a2-6)Gal(b1-4)GlcNAc(b1-2)Man(a1-6)[GlcNAc(b1-2)Man(a1-3)]Man(b1-4)GlcNAc(b1-4)GlcNAc
# Summary of the method: as §1
# [35] = biological target: Neu5Ac(a2-6)GlcNAc(b1-4)GlcNAc
# Summary of the method: as §1
# [36] = biological target: Neu5Ac9Ac(a2-6)Gal(b1-4)GlcNAc
# Summary of the method: as §1
binder,measurement,setting,value
"SBD (Rhizopus oryzae), P07683 (protein) ASIPSSASVQLDSYNYDGSTFSGKIYVKNIAYSKKVTVVYADGSDNWNNNGNIIAASFSGPISGSNYEYWTFSASVKGIKEFYIKYEVSGKTYYDNNNSANYQVS",glycan array binding signal (z-score),[1],0.019
same,glycan array binding signal (z-score),[2],2.93
same,glycan array binding signal (z-score),[3],2.1
same,glycan array binding signal (z-score),[4],-0.623
same,glycan array binding signal (z-score),[5],-0.2
same,glycan array binding signal (z-score),[6],0.165
same,glycan array binding signal (z-score),[7],0.589
same,glycan array binding signal (z-score),[8],-0.697
same,glycan array binding signal (z-score),[9],2.59
same,glycan array binding signal (z-score),[10],0.2
same,glycan array binding signal (z-score),[11],0.042
same,glycan array binding signal (z-score),[12],2.02
same,glycan array binding signal (z-score),[13],-0.029
same,glycan array binding signal (z-score),[14],0.121
same,glycan array binding signal (z-score),[15],-0.657
same,glycan array binding signal (z-score),[16],-0.081
same,glycan array binding signal (z-score),[17],0.47
same,glycan array binding signal (z-score),[18],-0.13
same,glycan array binding signal (z-score),[19],0.207
same,glycan array binding signal (z-score),[20],0.19
same,glycan array binding signal (z-score),[21],-0.476
same,glycan array binding signal (z-score),[22],-0.155
same,glycan array binding signal (z-score),[23],-0.213
same,glycan array binding signal (z-score),[24],-0.436
same,glycan array binding signal (z-score),[25],-0.005
same,glycan array binding signal (z-score),[26],0.62
same,glycan array binding signal (z-score),[27],5.61
same,glycan array binding signal (z-score),[28],-0.313
same,glycan array binding signal (z-score),[29],2
same,glycan array binding signal (z-score),[30],-0.668
same,glycan array binding signal (z-score),[31],-0.067
same,glycan array binding signal (z-score),[32],3.37
same,glycan array binding signal (z-score),[33],-0.457
same,glycan array binding signal (z-score),[34],0.349
same,glycan array binding signal (z-score),[35],0.158
same,glycan array binding signal (z-score),[36],-0.195
